Reference: ChEMBL document CHEMBL3988442, “University of Dundee, Small-Polar-MMV Screening Library” (2021)
Out of some 48,000 compounds screened, about 13,000 (27%) showed an effect of 50% or more. The list shows a part of the results.

Tested on: Wolbachia pipientis
Assay: Anti-Wolbachia Cell-Based Screen
Type: functional
Design: scale not given: in the data most compounds retested in dose-response had high values
Details: 5 µM

| SMILES | Percent Effect |
| --- | --- |
| CCN1CCN(C2CCN(Cc3nnc(C(C)C)o3)CC2)C1=O | 147.9% |
| CC(C)CS(=O)(=O)CC(=O)NC1CCCCNC1=O (configuration not stated) | 105% |
| CCOCC1CN(C(=O)N(C)C)Cc2nnn(CC3CC3)c21 (configuration not stated) | -7.85% |
| CC(=O)c1ccc(N2CCCC(CO)(Cc3ccccc3F)C2)nc1 (configuration not stated) | -130% |
| OCc1ccc(-c2c(-c3ccccc3)ncn2CCN2CCOCC2)o1 | 6.374% |
| Cc1cc(NCCO)nc(N2CCCC2)c1C#N | -1.529% |
| Cc1nc(C)n(CC2CCCN(CCNC(=O)OC(C)(C)C)C2)n1 (configuration not stated) | -2.681% |
| Cc1nc(C)n(CC2CCCN2Cc2ncc(C(C)(C)C)o2)n1 (configuration not stated) | 109.1% |
| COC(=O)c1sccc1CN1CCN(C(=O)c2ccc(C)o2)CC1 | -11.02% |
| CCCn1nc2c(cc1=O)CN(Cc1ccccn1)CC2 | -24.61% |
| CCC(NC(=O)c1cc(NC(C)=O)ccc1Cl)c1cc(C)ccn1 (configuration not stated) | -8.351% |
| Cc1cccc2nc(CSCC(=O)Nc3nnc(C(C)C)s3)cc(=O)n12 | 122.4% |
| N[C@H]1CN(C(=O)c2ccc(Cl)cc2F)C[C@@H]1C1CC1 | -16.98% |
| O=C(c1ccncc1)N1CCCN(Cc2nnc(C3CC3)o2)CC1 | -12.73% |
| NC(=O)CN1CCN(c2ccnc3c(F)ccc(F)c23)CC1 | 3.08% |
| COCC1CN(CC2CC2)Cc2ncn(CC3CC3)c21 (configuration not stated) | 123% |
| CC1(C(=O)N2CCC(n3cc(C4(O)CCCC4)nn3)CC2)CCCCC1 | -2.498% |
| Cn1cc(C#N)cc1C(=O)Nc1ccc(CN2CCOCC2)cn1 | -7.398% |
| Cc1noc(C)c1CN(C)Cc1cnc(N2CCOCC2)nc1 | -2.338% |
| NC(=O)CN1CCCN(C(=O)c2ccc(SC(F)F)cc2)CC1 | 104.9% |
| CN(C)C(=O)N1CCn2cc(CNC(=O)CC3CC3)nc2C1 | -12.44% |
| Cc1nc(C)c(CNC(=O)NC(c2nnc3n2CCC3)C(C)C)s1 (configuration not stated) | -4.122% |
| OC1(CN2CCCCC2)CCN(c2ccc(C(F)(F)F)cn2)C1 (configuration not stated) | 107.5% |

| SMILES | Percent Effect |
| --- | --- |
| Cc1cccc(N2CC[C@@H]3CN(Cc4csc(C)n4)CCO[C@@H]3C2)n1.O=C(O)C(F)(F)F.O=C(O)C(F)(F)F | -4.327% |
| COc1cccc(CNc2cc(CO)ccc2Cl)c1 | -79.64% |
| OCCO[C@H]1C[C@@H](O)C12CCN(Cc1nc(C(F)(F)F)no1)CC2 | 99.64% |
| O=C(O)C(F)(F)F.O=C(c1ccncc1)N1CCc2ncnc(C3CC3)c2CC1 | -7.83% |
| Cn1c(CCNC(=O)CC[C@@H]2CCCN3CCCC[C@H]23)n[nH]c1=O | -0.3828% |
| CN1CCN(C(=O)[C@@H]2CCO[C@@H]3CCN(c4ncccn4)C[C@@H]32)CC1 | -8.422% |
| O=S(=O)(Nc1c(F)cccc1N1CCCC1)c1cncc(F)c1 | -6.105% |
| O=C(CCC1CCN(Cc2ncc[nH]2)CC1)Nc1ccccc1Cl | 0.1939% |
| CC1CN(Cc2nccn2C)CCN1c1ccc2nncn2n1 (configuration not stated) | 2.712% |
| CCc1ccc(CN2CCN(Cc3ncc[nH]3)[C@H]3CS(=O)(=O)C[C@H]32)nc1 | 8.56% |
| Cc1cnn(C(C)C2CC2)c1NC(=O)c1ncccc1O (configuration not stated) | 16.76% |
| O=C(O)C(F)(F)F.O=S(=O)(C1CC1)N1CC[C@H]2OCC[C@@]2(COc2ncccc2F)C1 | -5.546% |
| CC(C)n1ccnc1C1CCN(C(=O)c2ccccc2)CC1 | 1.199% |
| Cc1ccccc1-c1cncc(C2CCN(C(C)C)CC2)n1 | -0.08562% |
| CO[C@H]1C[C@@H](O)C12CCN(C(=O)CCCOc1ccccc1)CC2 | 97.53% |
| COC(=O)N1CC[C@@]2(C1)[C@H](OC)CN(c1ccccc1)S2(=O)=O | 101.1% |
| CNC(=O)Cc1noc(-c2cc3c(s2)CCC(C)(C)C3)n1 | -4.639% |
| COc1cccc(CC2CN(C3CCN(C(C)=O)CC3)CCO2)c1 (configuration not stated) | -14.95% |
| COc1ccc(C(C)N2CCC(CO)CC2)cc1Cl (configuration not stated) | 2.465% |
| CN1CCCN(c2nccc(-c3cncnc3C3CCCCC3)n2)CC1 | 86.07% |
| Cl.Cl.OC(CN1CCN(Cc2ccc(F)c(F)c2)CC1)C1CC1 (configuration not stated) | -1.298% |
| Cc1nn(C)c(C)c1C1COCCN1c1ncnc2sccc12 (configuration not stated) | -13.78% |
| O=C(Cn1ccc2ccccc21)NCc1cc(N2CCOCC2)ncn1 | -2.844% |

| SMILES | Percent Effect |
| --- | --- |
| CN(C)CCN(C)C(=O)c1cn(CC2CCCCC2)nn1 | 101.9% |
| O=S(=O)(NCCN1CC=CC1)c1ccc(Cl)cc1 | -10.33% |
| O=C(c1cccc2c1OCO2)N1CCCC(n2cccn2)C1 (configuration not stated) | 2.187% |
| CCn1cc(C(=O)n2nc(C)cc2C)c(S(=O)(=O)N2CCCCC2)n1 | -19.19% |
| CN1CCN(C[C@@H]2OC[C@H]3CN(Cc4ccsc4)CC[C@H]32)CC1.O=C(O)C(F)(F)F.O=C(O)C(F)(F)F.O=C(O)C(F)(F)F | -2.359% |
| CN(C)Cc1nn(C)c2c1CN(S(=O)(=O)c1ccccc1F)C2 | 3.844% |
| CNC(=O)C(C)(C)N1CCC[C@H]1C(=O)NC1CC1 | 8.345% |
| O=C(NCCn1ccnc1)N1CCCC1c1ccsc1 (configuration not stated) | 8.592% |
| CC(C)Oc1ncc(C(=O)N2CCC(NC(=O)C3CC3)CC2)cc1Cl | -2.3% |
| CC(C)(C)OC(=O)N1CCC(NC2CCS(=O)(=O)C2)CC1 (configuration not stated) | -18.26% |
| CC1c2ncc(Cn3cncn3)n2CCN1C(=O)N(C)C (configuration not stated) | 113.2% |
| Cc1cccc(N2CCC3(CCCN3Cc3cnn(C)c3C)CC2)n1 | 9.163% |
| CNC(=O)C1CCCCN1C(=O)c1cn(CCOC)c2ccccc12 (configuration not stated) | -5.579% |
| CNc1cccc(C2CCCN(C(=O)c3coc(C)n3)C2)n1 (configuration not stated) | 115.1% |
| O=C(NC1CCCC1)N1CCCCC1c1nc(C2CC2)no1 (configuration not stated) | 105.7% |
| Cl.NCCC(=O)Nc1ccc(-c2ccccc2)cc1 | 116.3% |
| CCC(CNC(=O)c1ccccc1OC)N1CCc2ccccc2C1 (configuration not stated) | 13.81% |
| O=C(CN1CCOc2ccc(Cl)cc21)NCCCn1ccnc1 | 9.044% |
| Cc1nc(CN2CCC(CNC(=O)C3(C)CCCC3)CC2)oc1C | -9.195% |
| CC(O)CN1CCC(CN(C)Cc2ccc(C(N)=O)cc2)CC1 (configuration not stated) | 3.378% |
| O=C(NCCCN1CCCC1)c1n[nH]c(=O)c2ccccc12 | 0.5839% |
